# Measurements published in PubChem BioAssay AID504832 (National Center for Advancing Translational Sciences (NCATS), 2011).
# The whole screen tested about 310,000 compounds, of which about 18,000 (5.8%) were called active. Where a call stands in place of a potency, no number is given. Not shown: some 22% with an inconclusive outcome. This is one part of a sample in which actives are shown more often than they occur. The call rests on the fitted dose curve; in most records, active means well fitted inhibition curve with a large enough effect; inconclusive means small, poorly fitted or top-dose-only effect, or another doubt; inactive means no such curve, though single readings can be large or run the other way.
# Test: Primary qHTS for delayed death inhibitors of the malarial parasite plastid, 48 hour incubation
# Settings: P. falciparum luciferase growth in erythrocytes; series mostly up to 28.7 µM
# Summary of the method: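 Growth was read as firefly luciferase luminescence after a 48 h, 37 C, 5% CO2 exposure of compounds to reporter-bearing P. falciparum cultures (0.1% parasitemia, 2% hematocrit final) in Albumax-supplemented RPMI 1640.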
# Potency means the concentration at half of the fitted maximal effect.
SMILES,Potency,"activity change, negative = inhibition"
C/C(=N/OC(=O)c1c(-c2c(F)cccc2Cl)noc1C)c1cnccn1,inactive,
OC(COc1cccc2ccccc12)CN1CCN(c2ccccn2)CC1 (stereo not drawn),inactive,
CCOc1ccc(CN2CCN(Cc3ccc4cc(F)ccc4n3)CC2CCO)cc1 (stereo not drawn),inactive,
C#CCOc1ccccc1/C=C1/C(=O)ON=C1C,,-13.9% [at 0.00184 µM] (inactive)
CC1CCCCN1CC(=O)NCc1ccc2c(c1)OCO2 (stereo not drawn),inactive,
CN(CC(=O)NCc1ccncc1)S(=O)(=O)c1ccc(Br)cc1,inactive,
COc1ccccc1NC(=O)C1=C(C)Nc2nc3ccccc3n2C1c1cccs1 (stereo not drawn),13.1 µM (active),
Cc1cc(NC(=O)COC(=O)c2ccc(F)c(S(=O)(=O)N3CCOCC3)c2)no1,inactive,
CCOc1cccc(=O)c2c(C)n(CC3CCCO3)c(C)c12 (stereo not drawn),14.7 µM (active),
Cc1cc(C)cc(OCc2nnc(SCC(=O)Nc3ccccc3)o2)c1,inactive,
Cc1nnc(SCC(=O)N2CCN(c3ccccc3)CC2)n1-c1ccccc1,inactive,
O=c1[nH]c(N2CCN(Cc3ccc4c(c3)OCO4)CC2)nc2c1CCCC2,,11.4% [at 5.75 µM] (inactive)
COc1ccc(NC(=O)CN2C(=O)COc3ccc(S(=O)(=O)N4CCOCC4)cc32)c(OC)c1,inactive,
CCc1ccc(Nc2n[n+](-c3ccccc3)c(-c3cccc(Cl)c3Cl)s2)cc1,4.15 µM (active),
O=S(=O)(Nc1cccc(-n2cnnn2)c1)c1cnc(Cl)c(Cl)c1,inactive,
CCC(=O)NC(=S)Nc1ccc(NC(=O)c2ccco2)c(Cl)c1,inactive,
C=CCN1C(=NC(=O)COc2ccccc2)SC2CS(=O)(=O)CC21 (stereo not drawn),inactive,
CCOc1ccc(CCNC(=O)COC(=O)c2ccc(F)c(S(=O)(=O)N3CCOCC3)c2)cc1OCC,14.7 µM (active),
COC(=O)c1ccc(N2CCOCC2)c(NC(=O)c2ccc3c(c2)OCCO3)c1,inactive,
CS(=O)(=O)N1CCN=C1SCc1ccc(F)cc1,inactive,
CN(C)CC/C=C1\c2ccccc2CSc2ccccc21,10.4 µM (active),
O=C(CSc1ccc(-c2ccc(Br)cc2)nn1)NCC1CCCO1 (stereo not drawn),inactive,
COc1ccc(C)cc1NC(=O)CSc1nnc2ccc(-c3ccccn3)nn12,inactive,
O=C(CNC(=O)c1cccnc1)N/N=C/c1cccnc1,,2.56% [at 0.00184 µM] (inactive)
O=C(c1ccc(Cl)c(S(=O)(=O)N2CCCCC2)c1)N1CCCCCC1,inactive,
C=CCCC(=O)Nc1nc(C)c(-c2csc(Nc3ccc(Cl)cc3)n2)s1,1.47 µM (active),
Cc1ccsc1C(=O)N[C@@H](C)c1nnc2ccccn12,inactive,

SMILES,Potency,"activity change, negative = inhibition"
CCN(CC)c1ccc(S(=O)(=O)N2CCCCC2)cc1NC(=O)C1=COCCO1,13.1 µM (active),
CC(C)Oc1ccc(S(=O)(=O)N2CCOCC2)cc1NC(=O)C1CCCC1,inactive,
CCN1C(=O)c2cccc3c(S(=O)(=O)Nc4ccccc4O)ccc1c23,inactive,
O=C(CCSc1ccccc1)N1CCN(c2ccccc2F)CC1,inactive,
O=C(Nc1ccccc1)N1CCC(C(=O)N2CCN(Cc3ccccc3)CC2)CC1,inactive,
CS(=O)(=O)c1ccc(Cl)c(NC(=O)COC(=O)c2ncc(Cl)c(Cl)c2Cl)c1,inactive,
C=CCNc1nc(N)c([N+](=O)[O-])c(NC2CCCCC2)n1,14.7 µM (active),
COc1ccc(S(=O)(=O)N2CCN(C(=O)NC3CCCCC3)CC2)cc1,inactive,
CCCOC(=O)c1cc2ccccc2oc1=O,inactive,
COc1cccc(C(=O)OCC(=O)c2[nH]c(C)c(C(C)=O)c2C)c1,inactive,
CN(C(=O)COC(=O)CNC(=O)C12CC3CC(CC(C3)C1)C2)c1ccccc1,inactive,
CCc1ccc(Oc2coc3cc(O)ccc3c2=O)cc1,inactive,
O=C(NCC1CCCO1)c1ccc2ccccc2n1 (stereo not drawn),inactive,
CC(NC(=O)COc1cccnc1[N+](=O)[O-])c1ccc(Cl)cc1Cl (stereo not drawn),inactive,
O=C(O)CN1CCN(C(c2ccccc2)c2ccccc2)CC1,inactive,
Cc1ccc(CS(=O)(=O)CCC(=O)NCc2ccc(F)cc2)cc1,inactive,
Cc1ccc(NC(=O)Cn2c(C)csc2=O)cc1,inactive,
Cn1c(SCC(=O)Nc2cccc(O)c2)nnc1-c1ccc(S(=O)(=O)N2CCOCC2)cc1,inactive,
O=c1c2ccccc2oc2nc(C3CCCCC3)n(Cc3ccco3)c(=O)c12,13.1 µM (active),
O=C(COc1cccc2ccccc12)Nc1cc(S(=O)(=O)N2CCOCC2)ccc1N1CCOCC1,11.7 µM (active),
COc1ccc(C(=O)ON=C2c3ccccc3-c3ccccc32)cc1OC,inactive,
Cc1c(Cl)cccc1NC(=O)CCC(=O)N/N=C/c1ccco1,inactive,
COc1ccccc1C(=O)Nc1ccc(OCC(=O)N2CCCCC2)cc1,inactive,
CC(Oc1cccc(Cl)c1)C(=O)NC1CC(C)(C)NC(C)(C)C1 (stereo not drawn),inactive,
Cc1cc(N2CCN(c3ccccc3)CC2)nc(N2CCOCC2)n1,inactive,
COc1ccc(N2CC(NS(=O)(=O)c3ccc4ccccc4c3)CC2=O)cc1 (stereo not drawn),inactive,
